# Test results reported in the supplement of paper PMC12669032.
# Several values for one entry are separate records, joined by “and”; a condition that tells them apart may be missing. Identical values can stand only once. Values without a mark were called inactive.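 How the source made its calls: active = AUC reduced over 20% with Padj below 0.05 in at least 2 of 3 replicates; inactive = otherwise.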
# Assays:
# Roseburia intestinalis = test: growth AUC relative to DMSO control (median of replicates) (fraction); higher = more growth (less inhibition), active = hit call of the paper; details: 20 µM; 24 h
# Method in brief: (§1)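 Gut bacterial monocultures were grown anaerobically at 37 °C in mGAM, starting at OD600 0.05, with 20 µM compound (1% DMSO) in round-bottom 96-well plates under pierced gas-permeable seals. OD600 was read hourly for 24 h. Area under the growth curve (minimum OD set to 0) was normalised to the plate median of DMSO controls, or to row and column medians on the industrial chemical plate. The value is the median of three biological replicates grown on separate days.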
# Streptococcus salivarius = test: as above; details: 20 µM; 24 h
# Method in brief: as §1
Structure (SMILES),growth AUC (Roseburia intestinalis),growth AUC (Streptococcus salivarius)
CC/C(=N\OC/C=C/Cl)C1=C(O)CC(C2CCOCC2)CC1=O (stereo unspecified),1.02,0.994
C[C@@H](Oc1ccc(Oc2ccc(C(F)(F)F)cn2)cc1)C(=O)O,0.99,1.05
CCSCCSP(=S)(OC)OC,1.03,1.02
CC(=NC#N)N(C)Cc1ccc(Cl)nc1,0.956 and 1.02,1.05 and 1.06
Nc1c([N+](=O)[O-])ccc(Oc2ccccc2)c1Cl,0.988,0.929
COCc1c(F)c(F)c(COC(=O)[C@@H]2[C@@H](C=C(Cl)Cl)C2(C)C)c(F)c1F,0.979,0.986
CCOP(=O)(OCC)ON1C(=O)c2cccc3cccc(c23)C1=O,0.9,1.03
O=C1C=CC(=O)C=C1,1.08,0.979
Nc1cc(Cl)cc(C(=O)O)c1Cl,1.04,1.02
CCOP(=O)(NC(C)C)Oc1ccc(SC)c(C)c1 (stereo unspecified),1.02,0.951
CNC(=O)Oc1cccc2c1OC(C)(C)C2=O,0.994,0.924
CCOP(=S)(OCC)Oc1cnc2ccccc2n1,0.99,0.954
CNC(=O)CSP(=S)(OC)OC,0.982,0.968
CCOP(=S)(OCC)SCCS(=O)CC (stereo unspecified),0.965,0.973
COP(=O)(OC)OC=C(Cl)Cl,0.985,1.03
COP(N)(=S)Oc1ccccc1C(=O)OC(C)C (stereo unspecified),1.07,0.991
O=[N+]([O-])c1ccc(Oc2ccc(C(F)(F)F)cc2[N+](=O)[O-])cc1,0.928,0.985
CCNc1nc(NC(C)(C)C)nc(SC)n1,1.07,0.984
C/C(=N/Nc1nc(C)cc(C)n1)c1ccccc1C,0.715 (active),0.999
Nc1ccc(Cl)cc1,0.963,1.01
CCCCCCCCn1sccc1=O,0.449 (active),0.815
Cc1cc(Cl)ccc1N=CN(C)C,1.02,0.998
CCCCc1c(C)nc(NCC)nc1OS(=O)(=O)N(C)C,1.03,1.02
CCOP(=S)(OCC)SCn1nnc2ccccc2c1=O,1.11,0.993
CCOCN(C(=O)CCl)c1c(C)cccc1CC,1.01,1
O=C1c2ccccc2C(=O)N1SC(Cl)(Cl)Cl,0.99,1.01

Structure (SMILES),growth AUC (Roseburia intestinalis),growth AUC (Streptococcus salivarius)
CN(C)C(CSS(=O)(=O)[O-])CSS(=O)(=O)O.[Na+],1.06,0.979
Clc1ccc(Cl)cc1,1.01,1.02
O=C(NC(=O)c1c(F)cccc1F)Nc1cc(Cl)c(Oc2ncc(C(F)(F)F)cc2Cl)c(Cl)c1,1.11,0.98
CCOP(=S)(OCC)Oc1nc(Cl)n(C(C)C)n1,1.02,1
CC1=C(C(=O)Nc2ccccc2)SCCO1,1.08,1.08
CC1=NNC(=O)N(/N=C/c2cccnc2)C1,1.01,1.04
Cc1cc(Cl)ccc1OCC(=O)O.O.[Na],1.02,0.986
COP1(=S)OCc2ccccc2O1 (stereo unspecified),0.943,1.01
ClC1=C(Cl)[C@]2(Cl)[C@@H]3[C@@H]4C[C@@H]([C@H]5O[C@@H]45)[C@@H]3[C@@]1(Cl)C2(Cl)Cl,1,1.03
CCCOc1nn(C(=O)[N-]S(=O)(=O)c2ccccc2C(=O)OC)c(=O)n1C.[Na+],0.992,0.981
COP(=S)(OC)Oc1ccc(S(C)(=O)=O)c(C)c1,0.985,0.972
CS/C(C)=N/OC(=O)N(C)SN(C)C(=O)O/N=C(\C)SC,1.01,0.955
COP(=S)(OC)Oc1ccc(Sc2ccc(OP(=S)(OC)OC)cc2)cc1,1.03,1.01
CSc1nnc(C(C)(C)C)c(=O)n1N,1.06,1.01
C/C(=N\NC(=O)Nc1cc(F)cc(F)c1)c1ncccc1C(=O)[O-].[Na+],1.06,0.988
ClCC1C(CCl)C2(Cl)C(Cl)=C(Cl)C1(Cl)C2(Cl)Cl (stereo unspecified),0.996,0.981
CCc1cnc(C2=NC(C)(C(C)C)C(=O)N2)c(C(=O)O)c1 (stereo unspecified),1.02,1.02
CC(Oc1ccc(Oc2ccc(C(F)(F)F)cn2)cc1)C(=O)O (stereo unspecified),0.908,0.93
CC(C)[C@@H](Nc1ccc(C(F)(F)F)cc1Cl)C(=O)OC(C#N)c1cccc(Oc2ccccc2)c1 (stereo partly specified),0.961,1.01
COCc1cnc(C2=NC(C)(C(C)C)C(=O)N2)c(C(=O)O)c1 (stereo unspecified),0.978,0.977
CC1(C)CC/C(=C\c2ccc(Cl)cc2)C1(O)Cn1cncn1 (stereo unspecified),1.02,0.993
CCNc1nc(NCC)nc(SC)n1,1.08,0.978
COP(=S)(OC)Oc1cc(Cl)c(Cl)cc1Cl,0.966,0.994
O=C(NC(=O)c1c(F)cccc1F)Nc1cc(Cl)c(OC(F)(F)C(F)F)c(Cl)c1,0.977,0.962
CNc1nc(C)c(C)c(OC(=O)N(C)C)n1,0.951,1.03
CCCCC(C#N)(Cn1cncn1)c1ccc(Cl)cc1 (stereo unspecified),0.94,0.993

Structure (SMILES),growth AUC (Roseburia intestinalis),growth AUC (Streptococcus salivarius)
CCS(=O)Cc1ccccc1OC(=O)NC (stereo unspecified),1.02,0.987
COc1cc(OC)nc(Oc2cccc(Oc3nc(OC)cc(OC)n3)c2C(=O)[O-])n1.[Na+],1.06,1.01
CSc1nc(NC(C)C)nc(NC(C)C)n1,1.02,1.03
CCOC(=O)CC(SP(=O)(OC)OC)C(=O)OCC (stereo unspecified),0.997,1.01
Cc1ccc(N(SC(F)(Cl)Cl)S(=O)(=O)N(C)C)cc1,1.01,1.01
O=P(OC(CCl)CCl)(OC(CCl)CCl)OC(CCl)CCl,0.949,0.969
O=CNC(N1CCN(C(NC=O)C(Cl)(Cl)Cl)CC1)C(Cl)(Cl)Cl (stereo unspecified),0.934,0.982
c1nc[n]([Sn]([CH]2CCCCC2)([CH]2CCCCC2)[CH]2CCCCC2)n1,0.654 (active),1.01
CCOP(=S)(OCC)Oc1cc(C)nc(N(CC)CC)n1,0.941,1
CC(CCl)OP(=O)(OC(C)CCl)OC(C)CCl (mixture of isomers),0.967,1.01
CCCCN(CCCC)SN(C)C(=O)Oc1cccc2c1OC(C)(C)C2,0.942,1
CCC(C)(C)C(=O)OC1=C(c2ccc(Cl)cc2Cl)C(=O)OC12CCCCC2,1.02,1.03
CCOP(=S)(OCC)Oc1cc(-c2ccccc2)on1,0.993,0.995
O=C(NC(=O)c1c(F)cccc1F)Nc1ccc(Cl)c(Oc2ncc(C(F)(F)F)cc2Cl)c1,1,1.02
CC1(C)[C@H](C(=O)O[C@H](C#N)c2cccc(Oc3ccccc3)c2)[C@@H]1C=C(Br)Br,0.933,0.914
CCOP(=S)(OCC)Oc1ccc2c(C)c(Cl)c(=O)oc2c1,1.01,1
CC1(C)CON(Cc2ccccc2Cl)C1=O,0.896,0.87
CCOP(=S)(OCC)SCCSCC,1.02,1.01
COCc1c(F)c(F)c(COC(=O)C2C(C=C(C)C)C2(C)C)c(F)c1F (stereo unspecified),1,1.06
C1CCC(NC2CCCCC2)CC1.O=NO,1,0.986
Cc1ccc2nc3sc(=O)sc3nc2c1,0.892,0.983
COc1cc(Cl)c(OC)cc1Cl,1.04,1.04
CCOc1nc(NC)nc(NC(=O)NS(=O)(=O)c2ccccc2C(=O)OC)n1,0.992,1.03
CCOP(=S)(NC(C)CC)Oc1cc(C)ccc1[N+](=O)[O-] (stereo unspecified),1.01,0.976
O=C(O)c1cc(Cl)ccc1Cl,0.993,1.01
CCCCOC(=O)c1ccccc1C(=O)OCCCC,0.953,1.02
